Measured values taken from paper PMC4336329 (PLoS ONE, 2015).
The campaign covered roughly 310,000 compounds. About 2,200 (0.71%) showed an effect of 50% or more. Effects have a minus sign here. This is one part of a sample in which strong results are shown more often than they occur.

Molecular target: human ether-à-go-go-related gene (hERG) potassium channel (human, UniProt Q12809)
Assay: primary screen, population patch clamp on CHO cells stably expressing hERG; higher = less effect of the substance

Sequence of human ether-à-go-go-related gene (hERG) potassium channel (Q12809 whole entry, looked up): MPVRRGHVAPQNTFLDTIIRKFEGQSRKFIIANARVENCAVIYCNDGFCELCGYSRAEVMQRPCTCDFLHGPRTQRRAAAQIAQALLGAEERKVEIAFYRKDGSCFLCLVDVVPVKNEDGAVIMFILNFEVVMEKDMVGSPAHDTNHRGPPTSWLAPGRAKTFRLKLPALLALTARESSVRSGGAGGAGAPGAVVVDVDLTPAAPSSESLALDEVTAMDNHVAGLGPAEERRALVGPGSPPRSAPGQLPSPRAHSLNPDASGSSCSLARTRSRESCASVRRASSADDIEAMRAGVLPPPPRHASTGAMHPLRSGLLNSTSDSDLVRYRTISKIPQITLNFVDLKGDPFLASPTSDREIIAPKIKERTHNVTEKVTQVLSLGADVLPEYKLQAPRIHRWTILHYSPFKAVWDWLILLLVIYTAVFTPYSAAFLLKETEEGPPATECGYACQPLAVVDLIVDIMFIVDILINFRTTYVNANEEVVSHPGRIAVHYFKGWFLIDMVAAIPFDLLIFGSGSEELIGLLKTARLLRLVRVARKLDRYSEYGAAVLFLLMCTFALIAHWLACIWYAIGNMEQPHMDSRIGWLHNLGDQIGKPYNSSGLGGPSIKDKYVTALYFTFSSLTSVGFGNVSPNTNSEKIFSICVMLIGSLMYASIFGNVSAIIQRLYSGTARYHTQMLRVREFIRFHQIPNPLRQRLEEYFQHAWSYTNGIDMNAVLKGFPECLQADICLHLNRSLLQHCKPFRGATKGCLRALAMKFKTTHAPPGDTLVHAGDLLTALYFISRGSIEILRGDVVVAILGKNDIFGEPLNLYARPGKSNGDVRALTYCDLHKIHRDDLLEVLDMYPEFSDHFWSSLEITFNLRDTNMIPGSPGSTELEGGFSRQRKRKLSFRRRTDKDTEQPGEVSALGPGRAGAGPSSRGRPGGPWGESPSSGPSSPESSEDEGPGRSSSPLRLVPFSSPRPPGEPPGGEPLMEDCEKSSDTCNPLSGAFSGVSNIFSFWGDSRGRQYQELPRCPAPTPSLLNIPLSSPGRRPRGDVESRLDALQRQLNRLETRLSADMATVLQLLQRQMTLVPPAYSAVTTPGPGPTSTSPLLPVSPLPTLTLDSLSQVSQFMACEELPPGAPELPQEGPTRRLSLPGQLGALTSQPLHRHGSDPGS

Row | Structure (SMILES) | hERG current change (%, negative = inhibition) at 1uM
1 | O=C(N/C(=C/c1cccs1)C(=O)N1CCOCC1)c1ccco1 | 9.85%
2 | CCOC(=O)N1CCN(C(=O)CSCC(=O)Nc2nc(-c3ccc(C)cc3)cs2)CC1 | 1.87%
3 | Cc1ccc(C(=O)NC2CCN(CCCC(=O)c3ccc(F)cc3)CC2)cc1 | -72.9%
4 | COc1cc2c(cc1OC)/C(=C/C#N)NC(C)(C)C2 | 7.09%
5 | COc1ccccc1-n1c([S-])c(C(=O)Nc2ccccc2C(F)(F)F)[n+]2ccc(C(=O)NCCO)cc12 | 12.9%
6 | COc1ccc(/C=C(/NC(=O)c2ccc(C)cc2)C(=O)NCc2ccncc2)cc1 | -21.3%
7 | O=C(O)c1cccc(N=NN2CCCCCC2)c1 | 8.11%
8 | CCn1c2ccc(F)cc2c2nc3ccccc3nc21 | 10.2%
9 | COc1ccc(/C=N/NC(=O)c2ccncc2)cc1CN1CCN(c2ccc(F)cc2)CC1 | -54.2%
10 | Cc1cc(C)cc(NC(=O)C(c2ccccc2)N2CCCC2)c1 (stereo not shown) | 12.6%
11 | OCC1(Cc2ccccc2)CCN(Cc2cnn(-c3ccccc3F)c2)CC1 | -4.22%
12 | COc1ccc(CCNC(=O)CN(C2CCCCC2)S(C)(=O)=O)cc1 | 4.21%
13 | C[C@H](OC(=O)n1ccnc1)[C@@H]1O[C@@]2(C)CCC[C@@H]1O2 | 15.1%
14 | N=C1/C(=C/c2ccc(OCc3ccccc3F)cc2)C(=O)N=C2SC(CC(=O)N3CCOCC3)=NN12 | 12.2%
15 | CCN1CCN(c2ncnc3scc(-c4ccc(C)cc4)c23)CC1 | 3.26%
16 | O=C(NCCN1CCN(C(=O)c2ccc([N+](=O)[O-])cc2)CC1)C(=O)Nc1ccc(F)cc1 | -84.3%
17 | O=C(O)CC(NC(=S)NCc1ccccc1)C(=O)O (stereo not shown) | -7.52%
18 | CCN(CC)CC(=O)Nc1cc(N(C)C)nc2ccccc12.O=C(O)C(=O)O | 6.57%
19 | CC(=O)Nc1ccc(CN2CCC(Oc3ccc(C(=O)N4CCCC4)cc3)CC2)cc1 | -6.27%
20 | CCOC(=O)c1c(CN(CC)CC)oc2cc(Br)c(O)cc12 | -59.5%
21 | COc1ccc(C(=O)N2CCN(CCc3ccccc3)CC2)cc1[N+](=O)[O-] | -73.5%
22 | OC(COCc1cccs1)CN1CCN(c2ccccc2Cl)CC1 (stereo not shown) | -50.8%
23 | Cn1c(=O)c2c(nc(SCCN3CCOCC3)n2Cc2ccccc2Cl)n(C)c1=O | -8.97%

Row | Structure (SMILES) | hERG current change (%, negative = inhibition) at 1uM
24 | O=C(NCCCn1ccnc1)/C(=C\c1cccs1)NC(=O)c1cccs1 | -27.6%
25 | Br.CCOC(=O)CN1C2=NCCN2c2ccccc21 | 15.4%
26 | Cc1ccc(CN=C(N)Nc2nc(C)cc(C)n2)cc1.Cl | -19.5%
27 | O=C1C(=O)N(CCN2CCOCC2)C(c2cccc(Cl)c2)/C1=C(\O)c1ccc2c(c1)OCCO2 (stereo not shown) | 2.15%
28 | O=C(NC1CCCCCC1)c1ccc2nc3cc(Cl)ccc3c(=O)n2c1 | 4.2%
29 | CCOC(=O)C1(CCc2ccccc2)CCN(Cc2ccc3c(c2)OCCO3)CC1 | -91.4%
30 | OC(COCc1ccco1)CN1CCN(C(c2ccccc2)c2ccccc2)CC1 (stereo not shown) | -79.1%
31 | Cc1cccn2c(=O)c3cc(C(=O)NC(C)c4ccccc4)c(=N)n(CCCn4ccnc4)c3nc12 (stereo not shown) | -10.8%
32 | CC(=O)/C(=C\N(C)C)Sc1ccc(C)cc1 | 27.2%
33 | COc1cccc(C(=O)NC2CC3CCCC(C2)N3S(=O)(=O)c2ccccc2)c1 (stereo not shown) | -8.93%
34 | CC1=CCC(C(=O)O)C(C(=O)Nc2cccnc2)C1 (stereo not shown) | 5.97%
35 | O=C(COc1ccc(Br)cc1CNC1CCCCC1)NCCc1ccccc1 | -59%
36 | COc1ccc(C(=O)C2CCCN(CCO)C2)c(C)c1 (stereo not shown) | 12.5%
37 | COc1cccc(C2=NOC(C(=O)Nc3cccnc3Cl)C2)c1OC (stereo not shown) | 14.2%
38 | Nc1ccc(-n2nnnc2-c2ccco2)cc1 | 11.1%
39 | Cc1ccc(-c2ccc(C(=O)NCCCNC(=O)c3cnccn3)o2)cc1Cl | 18.8%
40 | COCCN1CCN(C(=O)C2CCC(=O)N(Cc3ccccc3F)C2)CC1 (stereo not shown) | 9.05%
41 | CCOc1ccc2[nH]c(O)c(NC(C)=O)c2c1 | 5.98%
42 | Cc1ncc(CN2CCCC(C(=O)c3sccc3C)C2)s1 (stereo not shown) | 12.5%
43 | O=C(CN1CCN(c2ccc(Cl)cc2)CC1)Nc1ccc(F)c(F)c1 | -1.8%
44 | Cc1ccc(CN2CCN(Cc3cccn3-c3ccc(Cl)cn3)CC2CCO)o1 (stereo not shown) | 0.259%
45 | CSc1nc2ccccc2cc1/C=C(\C#N)c1ccccc1 | 9.25%
46 | COCCNC(=O)NC(=O)COC(=O)C1(c2ccc(Cl)cc2)CC1 | 6.06%
